Only a selection was taken, and hits are over-represented in it overall.
KDM5B inhibitor = KDM5B demethylase inhibition; Q9UGL1; KDM5B demethylase, FDH-coupled NADH fluorescence (FDH is formaldehyde dehydrogenase); Potency, µM (top dose mostly 57.7 µM), actives largely listed as inhibitors; 2.6% of 220,000 active; active = well fitted inhibition curve with a large enough effect; also: nearly all actives have a fitted effect of over 70% in size
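Here, H3K4me3 peptide (12.5 µM in substrate mix) is demethylated by KDM5BΔAP, 200 nM final, after 10 min compound exposure. Formaldehyde product is coupled through FDH (0.25 U/mL in mix) to NADH fluorescence; 30-min ΔRFU feeds dose-response curves.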
Numbers stand for hits; n = inactive.

SMILES | KDM5B inhibitor
Cc1cc(NC(=O)C(C)(C)C)cc(-c2nc3ncccc3o2)c1O | n
N#Cc1ccc(C(=O)N2CCC3(CC2)NC(=O)N(Cc2ccc(Cl)cc2)C3=O)cc1 | n
CN(C)C(=O)c1nc(-c2ccc(Cl)cc2Cl)c2ccccn12 | 89µM
Cc1cn2nnc(C(=O)N3CCC(C(=O)Nc4ccc(C)c(Cl)c4)CC3)c2c(=O)[nH]1 | n
CCCN1C(=O)C2(C(C(=O)c3ccc(C)o3)=C(O)C(=O)N2CCN(C)C)c2ccccc21 (configuration not stated) | n
Cc1ccc(-c2nnc3ccc(N4CCN(Cc5ccccc5)CC4)nn23)nc1 | 35.5µM
COc1ccc(-c2cc3c(cn2)CN(Cc2ccccc2)CCN3)cc1OC | 31.6µM
O=C(c1cc(Br)cn2ccnc12)N1CCC(N2CCCCCC2=O)CC1 | 25.1µM
N#CC(C(=O)NCc1ccccc1)C(=O)c1cccc(C(F)(F)F)c1 (configuration not stated) | n
CC(C)(C)OC(=O)N1CCCCC1Cn1c(=O)[nH]c2cccnc21 (configuration not stated) | n
CC(Sc1n[nH]c(=O)n1C1CC1)C(=O)c1ccc(F)cc1 (configuration not stated) | n
COc1ccc(C(=O)NCCn2ccn3nc(-c4ccc(C)cc4C)cc3c2=O)cc1F | n
Cc1ccc(-c2nc3c4c(-c5ccccc5)c(-c5ccccc5)oc4ncn3n2)cc1 | n
CCC(C(=O)Nc1nc2ccccc2s1)n1cnc2c1c(=O)n(C)c(=O)n2C (configuration not stated) | n
COCCNC(=O)CCc1cc2cc(OC)ccc2[nH]c1=O | 32µM
O=C(c1noc2c1CCCC2)N1CCOc2ccc(CN3CCN(c4ccccn4)CC3)cc2C1 | n
O=C1CC(C(=O)NOCc2ccccc2)c2ccccc2N1 (configuration not stated) | n
O=C(CNC(=O)c1ccccc1)NCc1nnc2ccc(-c3ccccc3)nn12 | 31.6µM
N[C@@H]1CC[C@@H]1NC(=O)c1cnc(-c2cccnc2)nc1 | n
CCOc1ccc(Nc2cc(C(=O)N3CCOCC3)c3ccccc3n2)cc1 | n
COc1ccccc1CCC(=O)N[C@@H]1CN(c2ncccn2)C[C@H]1CO | 18µM
Nc1ccccc1-n1ccnc1 | n
O=S1(=O)CCN(C2CCCCC2)c2c(F)nc(F)c(Cl)c21 | n
Cc1noc(C)c1-c1cc2c(cc(C)n2C)c(-c2cnn(C)c2)n1 | n
O=[N+]([O-])c1ccc(S(=O)(=O)Nc2ccccc2-n2cccn2)cc1 | n
SMILES | KDM5B inhibitor
Cn1c(Cn2cccn2)nnc1C1CCCN(C(=O)CCn2cnnn2)C1 (configuration not stated) | n
Fc1cccc(-c2nn3c(CN4CCOCC4)nnc3s2)c1 | n
COc1ccc(NC(=O)N2CCn3nnc(CCC(=O)N4CCOCC4)c3C2)cc1 | n
CCOc1ccccc1C(=O)Oc1ccc(-c2ccc(C#N)cc2)cc1 | n
CC(=O)N[C@@H]1Cc2ccccc2[C@H]1NC(=O)CN1C(=O)CNC1=O | n
Cc1nc(C2CCN(C(=O)CNC(N)=O)CC2)cc(N2CCOCC2)n1 | n
COc1ccc(CNC(=O)COC(=O)c2ccc(OC)c(S(=O)(=O)N3CCCCCC3)c2)cc1 | n
COc1ccccc1Oc1c(C)oc2cc(OCC(=O)Nc3cccc(C)c3C)ccc2c1=O | n
O=C(c1ccccc1)N1CCC(Cc2nc(-c3ccncc3)n[nH]2)CC1 | n
O=[S+]([O-])(c1ccncc1)c1nnn2c1nc(NCc1ccncc1)c1ccccc12 | n
N#CCCN1CCN(C(C(=O)O)c2cn(CC(=O)O)c3ccc(Br)cc23)CC1 (configuration not stated) | n
CC(=O)N1CCC2(CC1)CN(C(=O)CCC(=O)O)Cc1ccccc1O2 | n
O=C(Cc1c[nH]c2ncc(-c3cccnc3)cc12)NC1CCC1 | n
CCc1nc(SCC(=O)Nc2ccc(Br)cc2)c2c3c(sc2n1)COC(C)(C)C3 | n
Cc1ccc(C(=O)NCc2ccc(N3CCN(C)CC3)nc2)o1 | n
COCc1cc(=O)n(CC(=O)Nc2cccc(Br)c2)c(N2CCOCC2)n1 | 28µM
COCCN1CCCC2(CCN(C(=O)COc3cccc(C)c3C)C2)C1=O (configuration not stated) | n
C=CCn1c(C)cc(C(=O)CN2C(=O)NC(Cc3c[nH]c4ccccc34)C2=O)c1C (configuration not stated) | n
COC(=O)c1[nH]c2ccc(F)cc2c1NC(=O)c1ccccc1F | n
Cc1nc(NCC2CC2)ncc1C(=O)O | 22µM
Cc1cc2ccccc2n1CC(=O)N1CCN(C=O)CC1 | n
O=C(NCc1ccccc1)c1cc(Sc2cccc(Cl)c2)nc2ccccc12 | n
CC(Nc1ccc(-c2nc(CCCc3ccccc3)no2)cn1)c1cnn(C)c1 (configuration not stated) | 28µM
CCCNC(=O)[C@@H]1Cc2cn(Cc3cccnc3)c3cccc(c23)[C@H](CC(C)C)N1 | n
CC(=O)N1CCC(Cc2noc(-c3ccncc3)n2)C1 (configuration not stated) | n
SMILES | KDM5B inhibitor
CCOc1cc(C#N)c(NC(=O)c2ccc(Cl)cc2)cc1OCC | n
CCCNC(=O)NC1CCc2nn(CC3CC3)c(=O)n2CC1 (configuration not stated) | n
O=C(Nc1ncc(-c2cccc(F)c2)c2c1OCC2)c1c[nH]c2ccccc12 | n
CC(C)c1ccc(CN2CCN(C(=O)c3cccc4ncccc34)CC2)cc1 | n
Cc1ccc(CN2CCC(CNC(=O)Nc3cccc(C(F)(F)F)c3)CC2)cc1 | n
O=C(Cn1nnc(-c2ccc(F)cc2)n1)N1CCOCC1 | n
CS(=O)(=O)N1CC2(CCCCN2CC2CC2)Cc2ccccc21 (configuration not stated) | n
N#Cc1ccc(CN2CCc3nc(C(=O)Nc4cccc(C(F)(F)F)c4)oc3CC2)cc1 | 22µM
Cc1cccc(C(C)C)c1NC(=O)CCc1ncc(-c2ccc(F)cc2F)o1 | n
Cc1ccc(CNC(=O)N2CCN(CC(=O)Nc3cccc(C)c3C)CC2)cc1F | n
COC(=O)C1=C(C)N=C2SC=C(CC(=O)N(C)Cc3ccco3)N2C1c1ccc(Cl)cc1 (configuration not stated) | 18µM
CCc1nc2c(c(-c3ccc(Cl)cc3)n1)CN(C(=O)Nc1ccccc1)CC2 | n
CCC1CSC(Nc2ccccc2C)=N1 (configuration not stated) | n
COc1ccc(-c2cnc3[nH]cc(CC(=O)Nc4cccnc4)c3c2)cc1 | 40µM
COCC1CN(C(C)=O)CC12CCN(C(=O)c1ccc(F)cc1F)CC2 (configuration not stated) | n
COc1ccc(-n2nnnc2SCc2cc(=O)oc3cc(C)ccc23)cc1 | n
Cc1cc(C)c(C#N)c(SCc2cc(=O)oc3cc(C)c(O)cc23)n1 | n
CC(C)c1noc(C2CCCN2C(=O)c2cc(-c3cccs3)n(C)n2)n1 (configuration not stated) | n
COc1ccc(-c2nc(C3CC3)nc3c2CCN(C(=O)c2ccccc2F)CC3)cc1 | n
COc1ccc(F)cc1-c1ccc(C(=O)NCCCn2ccnc2C(C)C)cn1 | 28.2µM
Cc1cc(C)c(CNC(=O)c2nc(-c3ccc(CN(C)C)cc3)cc3[nH]ccc23)c(=O)[nH]1 | n
COc1ccc(CN2CCC[C@H]2c2nc(-c3cncnc3N)no2)c(O)c1 | 32µM

From PubChem
